PubChem BioAssay AID779 (Sanford-Burnham Center for Chemical Genomics, 2007)
Active and inactive are the calls of the source. The rule behind the calls is not given here.

Assay: PLAP enzyme activity inhibition – biochemical, colorimetric, counter-screen, dose response (AID 779)
Details: colorimetric OD read-out

SMILES	IC50
N#CC(c1nc2ccccc2nc1N1CCCC1)S(=O)(=O)c1cccs1 (stereo not drawn)	> 50 µM (inactive)
C=CCn1c(SCC(=O)Nc2ncc(Cc3cc(C(F)(F)F)ccc3Cl)s2)nnc1-c1ccncc1	> 50 µM (inactive)
CN(C)c1ccc(/C=C/C=C2/SC(=S)N(c3ccccc3)C2=O)cc1	> 50 µM (inactive)
Brc1ccc(-c2nnc(-c3cccc(Br)c3)o2)cc1	> 50 µM (inactive)
Cc1cccc2cc(/C=C3\N=C(c4ccccc4)OC3=O)c(N3CCOCC3)nc12	> 50 µM (inactive)
CCCCn1nc(-c2ccccc2)c2nc3ccccc3nc21	> 50 µM (inactive)
COc1cc(/C=C2\SC(=S)N(Nc3ncc(C(F)(F)F)cc3Cl)C2=O)cc(OC)c1OC	> 50 µM (inactive)
O=C(NCc1ccccc1)c1ccc2nc(-c3ccco3)c(-c3ccco3)nc2c1	> 50 µM (inactive)
CCCCN1C(=O)/C(=C/C=C2\N(C)c3ccccc3C2(C)C)SC1=S	> 50 µM (inactive)
COc1ccc(NC2=Nc3ccccc3N3C2=Nc2c(c(C)nn2-c2ccc(C)cc2)C3c2cccnc2)cc1 (stereo not drawn)	> 50 µM (inactive)
CCn1c(O)c(/C=N/N=C/c2ccccc2)c2ccc(C3=NNC(=O)CC3)cc21	> 50 µM (inactive)
FC(F)(F)c1nnc2c(Sc3ccccn3)nc3ccccc3n12	> 50 µM (inactive)
CCOC(=O)c1c(NC(C)=O)sc2c1CCC(C=O)=C2Sc1ccccc1	> 50 µM (inactive)
CC(=O)N(c1ccc2oc(=O)sc2c1)S(=O)(=O)c1ccccc1	> 50 µM (inactive)
O=S(=O)(c1ccc2nc(-c3ccco3)c(-c3ccco3)nc2c1)N1CCOCC1	> 50 µM (inactive)
CCN1/C(=C/c2ccc3cccc(C)c3[n+]2CC)Sc2ccccc21	> 50 µM (inactive)
COc1ccc(/C=c2\sc3nc(-c4ccccc4)c(-c4ccccc4)n3c2=O)cc1OC	> 50 µM (inactive)
CCOC(=O)C1=C(c2ccccc2)N=c2s/c(=C\c3cc(OC)c(OC)c(OC)c3)c(=O)n2C1c1cccs1 (stereo not drawn)	> 50 µM (inactive)
